TSHR antag: human thyrotropin receptor antagonism | P16473 | TSHR-expressing cells, TSH-stimulated cAMP HTRF, 2 h; stronger effect = lower value | activity change, negative = inhibition, % at 11.5 µM | actives 0.2% (n = 330,000);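 active means activity change below a set negative limit, meaning inhibition stronger than a set level, cut at about -70% in these data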
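Cell-based HTRF cAMP assay; TSHR cells + compound, TSH EC80 (4nM final), 2 h, 37 deg C. Lysis with anti-cAMP cryptate and cAMP-d2, 30 min RT, read 665/620 nm.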
B2AR arrestin: agonists driving beta-arrestin recruitment to human beta2-adrenergic receptor; P07550; beta-arrestin recruitment to beta2AR, cell-based reporter; Potency, µM (highest dose often 46.1 µM), hits mostly activators; actives 0.02% (n = 330,000); AID 492947; active means well fitted activation curve with a large enough effect; further: nearly all actives have a fitted effect of over 65% in size
D3 antag: D3 dopamine receptor (human) antagonism. max response, negative = inhibition, %. P35462. D3R cells, DiscoveRx beta-arrestin luminescence, antagonist mode; stronger effect = lower value. AID 652054. actives 2.5% (n = 360,000); in the data active means max response below about -50%
Target sequence (P35462 whole entry, looked up): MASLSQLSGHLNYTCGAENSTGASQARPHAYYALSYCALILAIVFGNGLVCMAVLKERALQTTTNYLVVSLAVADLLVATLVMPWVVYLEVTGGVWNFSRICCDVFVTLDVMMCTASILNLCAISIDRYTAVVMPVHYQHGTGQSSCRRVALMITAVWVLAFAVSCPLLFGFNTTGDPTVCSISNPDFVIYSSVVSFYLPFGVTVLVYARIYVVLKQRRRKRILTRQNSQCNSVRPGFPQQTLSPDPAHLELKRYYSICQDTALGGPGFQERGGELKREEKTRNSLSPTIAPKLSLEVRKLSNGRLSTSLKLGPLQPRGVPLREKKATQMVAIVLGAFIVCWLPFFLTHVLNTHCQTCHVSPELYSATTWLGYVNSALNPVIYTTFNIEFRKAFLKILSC
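Cells plated overnight at 1500 cells/well, then exposed to library compounds with dopamine controls for 90 minutes at 37 degrees C. DiscoveRx reagent added for 30–60 minutes at room temperature; luminescence read, quantitative HTS format.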
D3 ag: agonists of human D3 dopamine receptor | P35462 | D3R DiscoveRx beta-arrestin cells, luminescence, 90 min | max activation, % | actives 0.58% (n = 410,000) | AID 652048; in the data active means max activation above about 30%
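Cells at 1500/well, incubated overnight, then treated with pinned compounds (dopamine as control) for 90 min at 37 degrees C. DiscoveRx reagent added for 30 - 60 minutes at room temperature; luminescence read.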
Hits are given with their value; i = inactive; ? = inconclusive; nt = no result given; ! = not confirmed by another sample; [ ] = another dose, or the depositor's remark. Shown are actives, neighbours in structure and some others; about 2.9% of the full set was active somewhere.

SMILES	TSHR antag	B2AR arrestin	D3 antag	D3 ag
Nc1nnnn1/N=C/C(Br)=C/c1ccccc1	i	i	-100	i
CCOC(=O)C1(C)CCCN(C(=O)c2ccccc2)C1 (centres undefined)	nt	nt	-61	i
COc1ccc(S(=O)(=O)N2CCN(CCOc3ccccc3Cl)CC2)cc1OC	i	i	i	35.6
CSCCNC(=O)C1(C)CCN1C(=O)c1ccc(C(C)(C)C)cc1 (centres undefined)	nt	nt	i	i
CCC(=O)N1CCc2cc(S(=O)(=O)Nc3cc(C)ccc3OC)ccc21	nt	nt	nt	i
O=c1cc(O)nc(SCc2ccc(Cl)cc2)[nH]1	i	i	i	i
C=CCN(CC=C)CC(O)CN(c1cc([N+](=O)[O-])ccc1OC)S(=O)(=O)c1ccccc1 (centres undefined)	i	i	-84	i
Cn1cnc(S(=O)(=O)N2CCCC(C(=O)Nc3ccc(OC(F)(F)F)cc3)C2)c1 (centres undefined)	nt	nt	nt	i
COc1ccccc1Cn1c(C)c(C(=O)NCc2cccc(C)c2)sc1=O	nt	nt	-57.5	i
O=C(Nc1ccc(F)cc1F)c1cc(-c2ccc(Cl)cc2)on1	nt	nt	nt	i
O=C(OCCc1cc2ccccc2c(=O)o1)c1ccccc1C(F)(F)F	-71.2	i	?	i
CCOC(=O)N1CCC(NC(=O)c2ccc3c(c2)N(Cc2ccccc2)C(=O)c2ccccc2S3=O)CC1 (centres undefined)	nt	nt	nt	47.2
Cc1cccc(-c2noc(-c3ccc(NCc4cccnc4)c([N+](=O)[O-])c3)n2)c1	nt	nt	nt	i
CCSc1nnc(C)n1-c1ccc(C(=O)O)cc1	i	i	-56	i
O=C(COc1ccc(Br)cc1)Nc1cccc2cccnc12	nt	nt	nt	i
Oc1ccccc1C1Nc2cccc3cccc(c23)N1	i	i	i	i
CCN(CCCNC(=O)c1nn(-c2ccc(C)cc2)c(=O)c2c1c1ccccc1n2C)c1ccccc1	nt	nt	nt	i
CCOC(=O)c1ccc(NC(=O)CS(=O)(=O)Cc2nc(-c3ccc(C)cc3)oc2C)cc1	nt	nt	nt	i
COc1cc(C=O)ccc1OCCCCOc1ccccc1[N+](=O)[O-]	i	i	i	i
O=C(CN1CCc2ccccc2C1)Nc1ccccc1N1CCCCCC1	i	i	-54	i
NC(=O)C1CCN(c2nc(-c3ccccc3)cs2)CC1	i	nt	nt	nt
COc1ccc(CN(CCCN2CCOCC2)S(=O)(=O)N(C)C)cc1OC	i	i	i	i
COc1cc(OC)c(CNC2CCCCCC2)cc1Br	i	i	-62.5	i
O=C(CSc1nc(O)c(C/C=C/c2ccccc2)c(=O)[nH]1)Nc1cccc(F)c1	nt	nt	nt	i
CCOc1ccc(C(=O)Cc2ccc3oc(C(=O)O)cc3c2)c(O)c1	i	i	-62	i
SMILES	TSHR antag	B2AR arrestin	D3 antag	D3 ag
Cc1nnc(SCC(=O)N2CCCC2)n1-c1ccc(F)cc1	nt	nt	i	i
CC(=O)c1c(N2CCN(CCO)CC2)nc(=S)n(-c2ccccc2)c1C	i	i	i	i
Oc1c(Cl)cc(Cl)cc1CNc1ccc(Br)cn1	i	i	-55	i
CC(C)(C)NNC(=S)Nc1ccc(S(=O)(=O)N2CCOCC2)cc1	i	i	i	31.7
O=c1c2c3c(sc2n(CCN2CCCCC2)c(=O)n1Cc1ccco1)CCCCC3	i	i	-92.8	i
CCCn1nc2cc(C(=O)NCc3ccc(OC)cc3)ccc2c1OCC	i	i	i	i
COc1ccc(CN2C(=O)c3ccccc3C2(C)c2nc3ccccc3[nH]2)cc1 (centres undefined)	nt	nt	i	i
CN(CC(=O)NC1CCCc2ccccc21)C1CCCCC1 (centres undefined)	i	i	-51.1	i
Cc1ccc(C(=O)C(C)OC(=O)c2cc3cc([N+](=O)[O-])ccc3oc2=O)cc1 (centres undefined)	i	i	-99	i
O=C1c2oc3ccccc3c(=O)c2C(c2ccccc2F)N1Cc1ccc2c(c1)OCO2 (centres undefined)	nt	nt	nt	i
CCOC(=O)c1c(NC(=O)c2cc(=O)c3cc(C)cc(C)c3o2)sc(C)c1C	nt	nt	nt	i
Cc1ccc2[nH]c(-c3ccccc3)c(CN3CCCC3)c(=O)c2c1	i	i	i	i
COc1ccc(C(=O)NNC(=O)c2cc3cc([N+](=O)[O-])ccc3oc2=O)cc1OC	i	i	-53	i
CCOC(=O)N1CCC(N2CCCC(C(=O)c3cc(F)ccc3OC)C2)CC1 (centres undefined)	i	i	-68	i
O=C(CN1CCC(n2nnc3cc(F)ccc32)CC1)NNC(=O)c1ccccc1	i	i	?	i
CCc1nc2ccc(C(=O)NC3CCN(Cc4ccccc4)CC3)cn2c1N(C)Cc1ccc(N(C)C)cc1	nt	nt	-63	i
c1ccc(CC[C@@H]2CC[C@@H](CCc3ccccc3)N2)cc1	i	i	-87.8	i
CC(C)N1CC(C(=O)Nc2ccc(F)c(Cl)c2)CC1=O (centres undefined)	i	i	i	i
CCc1n[nH]c(=S)n1/N=C/c1cc(OC)cc([N+](=O)[O-])c1O	i	i	-94	i
CCn1c(=O)cc(SCC(=O)NCCCN2CCN(c3ccccc3F)CC2)c2ccccc21	i	i	-82	i
CCOc1ccc(NC(=O)Cn2nc(-c3ccncc3)ccc2=O)cc1	nt	nt	nt	i
CCOC(=O)C1CCCN(Cc2cccc(Cl)c2)C1 (centres undefined)	i	i	-60.5	i
CN(C(=S)Nc1ccccc1F)C1(c2ccccc2Cl)CCCCC1=O (centres undefined)	i	i	i	30
CSc1ccc(CN(C)CCc2ccccn2)cc1	i	i	i	i
CCOc1ccccc1NC(=O)CN1C(=O)COc2ccc(S(=O)(=O)N3CCCCCC3)cc21	nt	nt	nt	i
SMILES	TSHR antag	B2AR arrestin	D3 antag	D3 ag
CCC[C@@H](CN1CCC[C@H]1CN1C(N)=NC[C@H]1CC(C)C)N1C[C@@H](Cc2ccccc2)N(CCCC2CCCC2)C1=N	i	i	i	i
O=C(CCN1C(=O)COc2ccccc21)NCCCN1CCc2ccccc2C1	i	i	-93	i
COCCn1c(SCC(=O)c2ccc(Cl)cc2)nnc1C(C)C	i	i	-70	i
c1ccc(C2(Cn3ccc4ccccc43)OCCO2)cc1	i	i	i	71
O=C(/C=C/c1ccccc1)NC(NC(=S)Nc1cccc(O)c1)C(Cl)(Cl)Cl (centres undefined)	i	i	-61.7	i
Cc1ccccc1-c1nc(CN2CCC(C(=O)NC(C)C)CC2)c(C)o1	nt	nt	nt	i
COc1ccc(Br)cc1CNc1ccc(O)cc1	i	i	-66.4	i

Screens as filed in PubChem.
